Compound activity from PubChem BioAssay.
The list is not random: actives were taken first. Their share in the collection is about 8.3%.
Gal4-VP16 FLuc – Gal4-VP16 reporter inhibition counter-screen; Drosophila S2 Gal4-VP16 UAS-luciferase, luminescence, 20 h; Potency, µM (titrated, usually from 53.6 µM), most hits filed as inhibitors; 310,000 compounds, 3.5% hits;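 also: Gal4-VP16 expression switched on by copper sulfate through the metallothionein promoter; nearly all actives have a fitted effect of over 50% in size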
SW480 rereplic – DNA re-replication induction in SW480 cells; SW480 DNA re-replication, Hoechst DNA content imaging, 48 h; Potency, µM (titrated, usually from 46.1 µM), most hits filed as activators; 340,000 compounds, 1.8% hits; also: nearly all actives have a fitted effect of over 55% in size
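Quantitative HTS format with DMSO vehicle controls; 48 hr drug incubation at 37 C, then 40 min Hoechst staining and scanning imager measurement at 405 nm excitation.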
BCR signal inh – chronic active BCR signaling inhibition | ABC-DLBCL IkBa-CBG/CBR reporter, luminescence ratio, 4 h | Potency, µM (series often up to 46.1 µM), most hits filed as inhibitors | 340,000 compounds, 0.05% hits | AID 493014; active = well fitted inhibition curve with a large enough effect in the signal ratio, with a control signal flat, not every such curve was filed as active; inconclusive = small, poorly fitted or top-dose-only effect, or effect the other way, or a change in a side signal; the % refers to the signal ratio
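Doxycycline induced both beetle luciferases in TMD8 lymphoma cells; IKK-driven degradation limits the IkappaBalpha-fused green signal, while red luminescence normalises for cell number and nonspecific effects. Compounds tested up to 46 uM, 4 hrs.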
Giardia kill – kills Giardia lamblia; Giardia lamblia trophozoite viability; activity change, % at 7.66 µM, hits read low; 340,000 compounds, 0.15% hits; in the data active = activity change below about -80%; inconclusive = between about -30% and that limit;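 also: parasites exposed to compound for two days anaerobically before the ATP read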
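Luminescent ATP signal served as the viability read-out, measured 15-30 min after adding ATP detection reagent to trophozoites that had been incubated with compounds for 48 hrs at 37 deg C anaerobically at 100 cells/well.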
RORg inh – ROR gamma (mouse) transcription inhibition; P51450; Drosophila S2 Gal4-RORgamma UAS-luciferase reporter, 20 h; Potency, µM (highest dose often 53.6 µM), actives largely listed as inhibitors; 310,000 compounds, 5.4% hits; AID 2551; also: nearly all actives have a fitted effect of over 60% in size
Target sequence (P51450 whole entry, looked up, the tested form may be a part): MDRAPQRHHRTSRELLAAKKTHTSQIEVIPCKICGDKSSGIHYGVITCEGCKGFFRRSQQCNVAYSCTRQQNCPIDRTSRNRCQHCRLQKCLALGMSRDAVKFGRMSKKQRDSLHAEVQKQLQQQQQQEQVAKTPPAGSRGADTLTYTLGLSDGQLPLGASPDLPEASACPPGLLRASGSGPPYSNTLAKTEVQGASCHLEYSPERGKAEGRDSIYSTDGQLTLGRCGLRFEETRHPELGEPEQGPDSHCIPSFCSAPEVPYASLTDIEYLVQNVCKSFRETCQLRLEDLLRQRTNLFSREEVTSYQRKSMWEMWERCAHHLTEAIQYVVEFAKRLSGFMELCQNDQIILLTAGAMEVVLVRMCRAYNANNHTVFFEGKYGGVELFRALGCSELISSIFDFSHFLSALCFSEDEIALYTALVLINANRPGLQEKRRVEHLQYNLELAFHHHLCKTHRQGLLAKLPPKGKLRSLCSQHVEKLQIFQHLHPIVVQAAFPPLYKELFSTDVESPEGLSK
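Luminescence from a UAS-regulated Photinus luciferase reporter in stably transfected Drosophila Schneider cells is measured; decreased signal marks ROR gamma inhibition. Fusion expression is induced by 700 uM copper sulfate for 20 hr.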
MCF10A rerep – DNA re-replication induction in MCF 10a cells. 350,000 compounds, 2.9% hits. Potency, µM (series often up to 46.1 µM), most hits filed as activators. MCF 10A DNA re-replication, Hoechst nuclear intensity, 48 h; also: nearly all actives have a fitted effect of over 50% in size
Numbers stand for hits; - = inactive; ? = inconclusive; . = not tested or not shown; ! = not confirmed by another sample; [ ] = remark or other dose. Unless noted, calls follow the shape of the dose curve; as a rule, active = well fitted curve in the direction sought with a large enough effect; inconclusive = small, poorly fitted or top-dose-only effect, or another doubt; inactive = no such curve, though single readings can be large; an effect the other way counts as inactive or inconclusive.

SMILES	Gal4-VP16 FLuc	SW480 rereplic	BCR signal inh	Giardia kill	RORg inh	MCF10A rerep
COc1ccc(NC(=O)N(C)C[C@H]2Oc3ccc(NC(=O)Nc4c(C)noc4C)cc3C(=O)N([C@H](C)CO)C[C@@H]2C)cc1	.	-	-	-	.	-
CCCc1cc(C(=O)Nc2nccs2)cs1	7.9µM	?	?	-	5µM	-
O=C1NN=C(c2ccccc2)CC1c1ccc(Cl)cc1Cl (stereo not drawn)	-	18µM	-	-	-	?
COc1cc(C(=O)Nc2cccc(-c3nc4cc(C)ccc4o3)c2C)cc(OC)c1OC	-	-	-	-	-	7.31µM
S=C1SCN(Cc2cccnc2)CN1Cc1ccccc1	6.3µM	-	?	-	3.2µM	-
OC(COc1ccc(Cl)cc1)CN1CCN(c2cccc(Cl)c2)CC1 (stereo not drawn)	-	?	-	-	-	?
Cc1ccc(C)c(NC(=S)N(Cc2ccco2)C(C)c2cccs2)c1 (stereo not drawn)	5µM	-	-	-	2.5µM	-
CCc1nnc(NC(=O)CSc2nccn2-c2ccccc2)s1	-	-	-	-	-	-
CN1CCN(NC(=O)c2cccc(C(F)(F)F)c2)CC1	-	5.8µM	-	-	-	-
CC1CCN(c2ccc3c(c2)S(=O)(=O)c2cccc(C(=O)NC4CC4)c2C3=O)CC1	.	-	-	-	.	-
O=[N+]([O-])c1cc([N+](=O)[O-])c2cc3ccccc3nc2c1	2.8µM	?	?	-	3.2µM	?
CCN(C(=O)COC(=O)CCOc1cc(C)ccc1C)c1c(N)n(Cc2ccccc2)c(=O)[nH]c1=O	.	-	.	-	.	?
COc1ccc(-c2cccc(-c3nc4ccc(Cl)cn4c3NC3CCCCC3)c2)cc1	.	?	-	-	.	14.6µM
CCC(=O)NC(=S)N1CCN(c2ccc([N+](=O)[O-])cc2Cl)CC1	16µM	?	?	-	4µM	-
CC(=O)c1c(C)[nH]c(C(=O)OCC(=O)Nc2ccc(Cl)cc2[N+](=O)[O-])c1C	5µM	-	?	-	?	-
Cc1[nH]n(-c2ccccc2)c(=O)c1N=Nc1nccs1	5.6µM	?	?	-	5.6µM	?
COc1cc(C(=O)C(=O)c2ccc(OC)c(OC)c2)ccc1O	.	-	.	-	.	-
S=C(NCc1ccccc1)Nc1ccc2ccccc2c1	11µM	-	?	-	4µM	-
COCc1cc(C)nc2sc(C(=O)Nc3cccc(OC)c3)c(N)c12	-	18µM	?	-	-	10µM
CC(=O)SC(C[N+](=O)[O-])c1cn(C(C)=O)c2ccccc12 (stereo not drawn)	?	?	?	-	11.2µM	?
CCOc1ccc(CSC(=N)N)cc1Cl	-	?	?	-	-	18µM
N#CC1=C(N)C(C#N)(C#N)[C@H](c2ccoc2)[C@H]2CN(Cc3ccccc3)CC=C12	-	16µM	-	-	-	7.3µM
CC1C/C(=C\c2ccccc2[N+](=O)[O-])c2nc3ccccc3c(C(=O)O)c2C1 (stereo not drawn)	-	-	?	-	-	?
COc1ccc(CC(=O)NNC(=O)CCc2ccccc2)cc1OC	-[10 µM]	-	-	-	-	-
Cc1ccccc1CC(=O)Nc1cc(C(C)(C)C)on1	-	-	-	-	-	-
SMILES	Gal4-VP16 FLuc	SW480 rereplic	BCR signal inh	Giardia kill	RORg inh	MCF10A rerep
O=S(=O)(c1ccc(NC(=S)N2CCN(c3ccc(O)cc3)CC2)cc1)N1CCOCC1	-	-	-	-	-	?
O=S(=O)(c1ccc2nc(N3CCN(c4ccccc4F)CC3)ccc2c1)N1CCCCC1	-	-	-	-	-	-
COc1ccc(C(=O)NNC(=S)NC(=O)c2ccc(Cl)cc2)cc1	.	?	.	-	.	-
O=Cc1cn[nH]c1-c1ccccc1	-	-	-	-	-	-
CCOC(=O)CCCCC(=O)c1[nH]c(=O)[nH]c1CSc1nnc2c3cc(Br)ccc3n(C)c2n1	?	.	-	.	5.01µM	.
COc1ccc(NC(=O)Cn2nnc(-c3ccccc3NC(=O)c3ccco3)n2)cc1	?	?	-	-	?	10µM
Cc1cccc(Nc2nc(-c3ccc(O)cc3O)cs2)n1	?	?	?	-	4µM	-
CCC1(c2ccc(F)cc2)NC(=O)N(CC(=O)Nc2ccc3c(c2)OCCO3)C1=O (stereo not drawn)	.	-	-	-	.	-
Cc1cc(O)cc(O[C@H]2OC(CO)[C@H](O)[C@@H](O)[C@H]2O)c1 (stereo partly drawn)	-	-	-	-	-	-
COc1ccc(Cn2c(=N)c(C(=O)NC3CCCCC3)cc3c(=O)n4ccccc4nc32)cc1	-	4.6µM	-	-	-	4.1µM
Cc1cccc(-c2n[nH]c(=S)n2Cc2ccccc2)c1	0.562µM	-	-	-	0.794µM	-
CSCC[C@@H]1NC(=O)[C@@H](NC(=O)[C@H](CCCNC(=N)N)NC(=O)[C@H](CC(C)C)NC(=O)[C@H](CCSC)NC(=O)[C@H](CC(=O)O)NC(=O)[C@H](Cc2ccccc2)NC(=O)[C@@H](N)CC(=O)O)CSSC[C@@H](C(=O)N[C@@H](Cc2c[nH]c3ccccc23)C(=O)N[C@@H](CCC(N)=O)C(=O)N[C@H](C(=O)O)C(C)C)NC(=O)[C@@H]2CCCN2C(=O)[C@H](CCCNC(=N)N)NC(=O)[C@H](Cc2ccc(O)cc2)NC(=O)[C@H](C(C)C)NC(=O)[C@H](CCCNC(=N)N)NC(=O)CNC(=O)[C@H](CC(C)C)NC1=O	-	.	.	.	-	.
C/C(=N\NC(=O)c1cccs1)c1c(O)cc(C)oc1=O	5µM	-	?	-	4.5µM	-
O=C(/C=C/c1ccc(OC(F)F)cc1)Nc1cccc(S(=O)(=O)NC2=NCCCCC2)c1	?	-	?	-	?	?
N#CC1(NC(=O)COc2ccc3ccc(=O)oc3c2)CCCCC1	.	-	-	-	.	-
Cc1cccc(NC(=S)NNc2ncc(C(F)(F)F)cc2Cl)c1	12.6µM	-	-	?	15.8µM	-
Cc1ccccc1CSCc1nc2ccccc2[nH]1	-	-	-	-	?	-
CC[C@@]1(c2ccccc2OC)ON(c2ccccc2C(F)(F)F)C1=O	.	?	?	-	.	?
CC(=O)/C(N=Nc1cccc(C(F)(F)F)c1)=C(\C)O	-	-	-	-	-	-
Cn1c(=O)c2nc(SCC(=O)Nc3ccc(OC(F)(F)F)cc3)n(C)c2n(C)c1=O	.	.	-	.	.	.
C/C(=N\NC(=O)c1ccn(C)n1)c1ccc(NC(=O)C2CCCC2)cc1	-	-	?	-	-	-
CCOc1ccc(CCN2CN(C3CCCCC3)CNC2=S)cc1OCC	8.91µM	-	-	-	2.82µM	-
COCCn1c(-c2ccccc2F)n[nH]c1=S	-	-	-	-	-	-
Cc1nn(Cc2ccccc2Cl)c2sc(C(=O)NC(C)(C)C)cc12	-	?	?	-	-	?
NCCCNc1ccc(Br)cn1	.	.	.	-	.	.
Cc1ccc(NC2=C(N3CCOCC3)C(=O)c3ccccc3C2=O)cc1	-[0.365 µM]	-	?	-	?	-
CCn1nnc2cc(C(=O)OCC(=O)N(C)Cc3cccc(F)c3)ccc21	.	-	?	-	.	-
